Test results: PubChem BioAssay
Values joined by “and” are separate entries in the source; they are usually repeats but may differ in a detail not shown here. Identical values can stand only once. Active and inactive are the calls of the source.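 Rule for the calls, unless noted: active = thallium flux through the channel raised or lowered by more than 3 SD from vehicle-only wells, actives on both sides; inactive = the rest.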

What was measured:
[1] = compounds altering viability of human ES cells (AID 493140; call rule not given here;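 note: cells exposed to compounds for four days before counting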); settings: human embryonic stem cell survival screen; stronger effect = higher value
[2] = P. berghei load reduction in hepatocytes – cell-based, HepG2, luciferase luminescence, HepG2 viability, primary screen (AID 624349; in the data active = parasite load remaining mostly below about 12%, no sharp cut-off; inactive = mostly above about 10%;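 note: 100% = mean of DMSO negative control wells on the same plate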); settings: P. berghei liver stage in HepG2, luciferase luminescence, concentration not given here; parasite load remaining: stronger effect = lower value; viability: measured here: HepG2 viability without parasites
[3] = signal quenchers or enhancers, Cy5 substrate/SSB – biochemical, NIH Clinical Collection, E. coli SSB, artefact control for HCV NS3 helicase inhibitor project (AID 743268; call rule not given here); settings: Cy5-oligo bound E. coli SSB, fluorescence interference
[4] = test system: Hepatitis C virus NS3 helicase; test: blockers of NS3h binding to DNA – biochemical, fluorescence polarization, NIH Clinical Collection, primary screen (AID 743270; call rule not given here); settings: NS3 helicase binding to Cy5-dT15 DNA, stronger effect = higher value, concentration not given here
[5] = target: Single-stranded DNA-binding protein (Escherichia coli (strain K12)) (UniProt P0AGE0); test: SSB-ssDNA binding inhibitors – biochemical, fluorescence polarization, NIH Clinical Collection, counter-screen for HCV NS3 helicase inhibitor project (AID 743271; in the data active = inhibition above about 28%); settings: E. coli SSB-DNA binding, stronger effect = higher value, concentration not given here
[6] = compounds distorting NS3 helicase fluorescence signal – biochemical, NIH Clinical Collection, artefact control for HCV NS3 helicase inhibitor project (AID 743272; call rule not given here;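 note: HCV NS3 helicase with a Cy5 labelled single stranded DNA probe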); settings: fluorescence interference counterscreen, HCV NS3 helicase assay; stronger effect = lower value
[7] = target: 6-phosphogluconate dehydrogenase, decarboxylating (Homo sapiens) (UniProt P52209); test: inhibition of human phosphogluconate dehydrogenase – biochemical, recombinant enzyme, NADPH absorbance, primary screen (AID 1159550;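 active = at least 20% inhibition of 6-phosphogluconate dehydrogenase activity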); settings: recombinant 6PGD, NADPH absorbance 341 nm; at 10 µM; stronger effect = higher value
[8] = viability loss with induced miR-34 in A549 – imaging, A549 dox-inducible miR-34, nuclei and caspase counts, primary screen (AID 1347080;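 active = compounds whose cell count with miR-34 switched on is under 0.7 times the count with it off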); settings: A549 miR-34 inducible, Hoechst nuclei count, 48 h
[9] = MELAS cybrid and Rieske KO viability enhancers – cell-based, MELAS cybrids, Rieske KO mouse fibroblasts, CellTiter-Glo, primary screen (AID 1508586;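 active = mean z-score across replicates of 1.96 or higher in either the MELAS or the Rieske mutant cell line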;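 note: z relative to plate mean and SD of compound and empty wells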); settings: low glucose
[10] = target: NAD(+) hydrolase SARM1 (Homo sapiens) (UniProt Q6SZW1); test: blocking NAD cleavage by SARM1 SAM-TIR – cell lysate, NAD-Glo luminescence (AID 1508614;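 active = compound whose remaining NAD level is above about 45 nM, limit read from the data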;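 note: higher remaining NAD means stronger inhibition of SARM1 NADase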); settings: SAM-TIR HEK293T lysate NADase, at 1 µM, stronger effect = higher value
[11] = target: Mitogen-activated protein kinase 7 (Homo sapiens) (UniProt Q13164); test: Gal4-ERK5 driven luciferase induction – cell-based, HTS, primary screen (AID 1508626;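 active = luciferase signal above three times the same-plate solvent-only control wells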;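 note: luciferase driven by Gal4-ERK5 fusion binding five Gal4 sites before minimal TATA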); settings: HeLa Gal4-ERK5 transactivation, 18 h, at 5 µM, stronger effect = higher value
[12] = galactose survival enhancers in mitochondrial complex I cybrids – cell-based, galactose medium, ATP luminescence, primary screen (AID 1645843;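 active = z-score of at least 1.8 in each of two replicates, scored against plate mean and spread of sample wells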;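 note: positive z means more ATP and so rescue of galactose-driven cybrid death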); settings: complex I mutant cybrid cells, 72 h, stronger effect = higher value
F380Y = test: BK channel mutant inhibitors and activators – cell-based, U2OS BacMam, thallium flux, beta subunits, selectivity assay, profiling panel (AID 1259406); settings: U2OS BacMam BK variants, at 30 µM;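 note: initial slope of Thallos dye fluorescence rise after thallium is added; log ratio against the mean of 0.3% DMSO vehicle wells on the same plate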
F380Y/beta2Delta = test: as above; settings: U2OS BacMam BK variants, at 30 µM
[13] = target: Calcium-activated potassium channel subunit alpha-1 (Homo sapiens) + Leucine-rich repeat-containing protein 26 (Homo sapiens) (UniProt Q12791+Q2I0M4); test: as above; settings: U2OS BacMam BK variants, F380Y/Slo1WT/gamma1, at 30 µM
R275C = test: as above; settings: U2OS BacMam BK variants, at 30 µM
R275C/beta1 = test: as above; settings: U2OS BacMam BK variants, at 30 µM
R275C/beta2Delta = test: as above; settings: U2OS BacMam BK variants, at 30 µM
[14] = EMT-state selective cytotoxicity in co-culture – imaging, PC-3E GFP, TEM4-18 mCherry, primary screen (AID 1345086;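 active = compounds killing one labelled cell type while sparing the other, by normalised counts and ratio limits, not self-fluorescent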;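 for all read-outs here: cells exposed to compound for 72 h before imaging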;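 for red/green cell ratio (normalised): normalised mesenchymal count divided by normalised epithelial count so high means epithelial killing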); settings: PC-3E GFP / TEM4-18 mCherry co-culture, imaging cell counts, at 1 µM; for red/green cell ratio (normalised): actives lie on both sides, counts scaled to control wells, 1 = unselective
[15] = stronger effect = lower value, cell number ratio, induced over uninduced
[16] = measured here: relative caspase fold change +Dox/-Dox
[17] = measured here: total cells with miR-34 induction, stronger effect = lower value
[18] = measured here: total cells without miR-34 induction
[19] = MELAS cybrid survival, CellTiter-Glo 48 h, stronger effect = higher value
[20] = Rieske KO mouse fibroblast survival, CellTiter-Glo 72 h
[21] = measured here: epithelial PC-3E GFP cell survival
[22] = measured here: mesenchymal TEM4-18 mCherry cell survival

Sequence of Mitogen-activated protein kinase 7 (Homo sapiens) (Q13164 whole entry, looked up, the tested form may be a part): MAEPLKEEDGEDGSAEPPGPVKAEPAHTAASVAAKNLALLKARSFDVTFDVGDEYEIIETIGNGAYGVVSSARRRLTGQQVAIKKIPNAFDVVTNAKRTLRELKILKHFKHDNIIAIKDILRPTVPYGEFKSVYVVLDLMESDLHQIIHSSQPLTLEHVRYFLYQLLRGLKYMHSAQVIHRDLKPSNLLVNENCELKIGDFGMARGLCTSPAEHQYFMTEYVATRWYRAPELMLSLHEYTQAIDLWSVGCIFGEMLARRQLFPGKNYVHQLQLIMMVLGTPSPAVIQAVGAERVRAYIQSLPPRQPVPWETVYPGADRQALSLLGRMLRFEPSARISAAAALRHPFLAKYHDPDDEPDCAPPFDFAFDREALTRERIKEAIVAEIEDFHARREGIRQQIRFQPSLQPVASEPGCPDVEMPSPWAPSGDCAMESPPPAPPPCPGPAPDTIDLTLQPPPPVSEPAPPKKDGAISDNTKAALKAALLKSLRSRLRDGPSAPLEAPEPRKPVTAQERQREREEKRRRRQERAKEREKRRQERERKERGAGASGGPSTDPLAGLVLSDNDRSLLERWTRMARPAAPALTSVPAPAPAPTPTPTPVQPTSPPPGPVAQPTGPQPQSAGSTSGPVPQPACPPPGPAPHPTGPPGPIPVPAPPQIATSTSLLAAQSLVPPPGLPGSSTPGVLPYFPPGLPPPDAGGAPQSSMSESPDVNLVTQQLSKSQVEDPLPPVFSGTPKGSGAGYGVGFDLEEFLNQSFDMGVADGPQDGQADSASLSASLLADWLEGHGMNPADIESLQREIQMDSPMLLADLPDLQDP
Sequence of 6-phosphogluconate dehydrogenase, decarboxylating (Homo sapiens) (P52209 whole entry, looked up): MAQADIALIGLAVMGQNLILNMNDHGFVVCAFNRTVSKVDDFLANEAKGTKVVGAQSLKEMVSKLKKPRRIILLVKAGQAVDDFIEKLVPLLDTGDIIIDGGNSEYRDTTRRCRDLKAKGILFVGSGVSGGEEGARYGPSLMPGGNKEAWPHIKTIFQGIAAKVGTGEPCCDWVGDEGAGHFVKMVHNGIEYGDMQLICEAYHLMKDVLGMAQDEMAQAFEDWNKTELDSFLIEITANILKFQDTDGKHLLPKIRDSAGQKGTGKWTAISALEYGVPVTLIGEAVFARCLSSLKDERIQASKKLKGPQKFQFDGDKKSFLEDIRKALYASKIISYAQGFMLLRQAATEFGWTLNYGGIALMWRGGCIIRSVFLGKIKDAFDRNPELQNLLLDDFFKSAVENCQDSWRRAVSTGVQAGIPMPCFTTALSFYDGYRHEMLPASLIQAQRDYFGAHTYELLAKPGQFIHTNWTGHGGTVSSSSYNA
Sequence of Calcium-activated potassium channel subunit alpha-1 (Homo sapiens) + Leucine-rich repeat-containing protein 26 (Homo sapiens) (Q2I0M4 whole entry, looked up, one chain of several): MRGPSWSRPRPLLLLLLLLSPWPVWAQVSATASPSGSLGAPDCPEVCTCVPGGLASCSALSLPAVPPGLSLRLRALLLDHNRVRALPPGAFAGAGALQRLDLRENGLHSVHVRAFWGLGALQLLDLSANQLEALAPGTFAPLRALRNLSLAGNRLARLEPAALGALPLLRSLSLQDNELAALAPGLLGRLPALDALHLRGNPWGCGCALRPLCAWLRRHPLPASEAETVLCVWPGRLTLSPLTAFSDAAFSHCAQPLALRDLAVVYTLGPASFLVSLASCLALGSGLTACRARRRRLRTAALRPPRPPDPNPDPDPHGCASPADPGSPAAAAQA
Sequence of NAD(+) hydrolase SARM1 (Homo sapiens) (Q6SZW1 whole entry, looked up, the tested form may be a part): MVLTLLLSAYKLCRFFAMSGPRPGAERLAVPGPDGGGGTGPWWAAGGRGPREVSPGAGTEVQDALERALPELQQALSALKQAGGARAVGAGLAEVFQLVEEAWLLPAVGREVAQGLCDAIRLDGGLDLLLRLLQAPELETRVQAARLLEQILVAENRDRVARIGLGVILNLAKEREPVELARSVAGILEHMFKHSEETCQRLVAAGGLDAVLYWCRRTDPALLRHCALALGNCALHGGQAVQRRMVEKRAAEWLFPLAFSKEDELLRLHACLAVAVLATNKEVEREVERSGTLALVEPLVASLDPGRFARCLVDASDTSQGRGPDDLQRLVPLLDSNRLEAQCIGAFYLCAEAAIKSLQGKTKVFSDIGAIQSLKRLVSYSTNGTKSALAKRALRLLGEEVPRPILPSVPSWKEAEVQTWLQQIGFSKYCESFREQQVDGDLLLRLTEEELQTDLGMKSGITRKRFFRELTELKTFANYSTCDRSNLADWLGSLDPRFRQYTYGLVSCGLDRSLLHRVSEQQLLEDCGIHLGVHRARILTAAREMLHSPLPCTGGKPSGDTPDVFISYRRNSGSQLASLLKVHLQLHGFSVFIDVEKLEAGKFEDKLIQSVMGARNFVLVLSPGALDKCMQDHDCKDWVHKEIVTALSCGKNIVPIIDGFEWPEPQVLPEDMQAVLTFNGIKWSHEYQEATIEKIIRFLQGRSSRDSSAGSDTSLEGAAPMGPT

For CCN1CCN(C(=O)N[C@@H](C(=O)N[C@@H]2C(=O)N3[C@@H]2SC(C)(C)[C@@H]3C(=O)O)c2ccccc2)C(=O)C1=O, the survival [1] was 1.83 (inactive), the parasite load remaining [2] was 50.1% (inactive) and 75.4% (inactive) and 36.6% (inactive) and the viability [2] was 89.8% and 93.5% and 71.5%. For the same compound, the fluorescence ratio [3] was 0.99 (inactive), the inhibition [4] was -3.18% (inactive) and the inhibition [5] was -1.24% (inactive). For the same compound, the fluorescence ratio [6] was 0.98 (inactive), the inhibition [7] was 12.4% (inactive) and the fold change [8, 15] was 0.928 (inactive) and 0.85 (inactive) and 0.888 (inactive). The fold change [8, 16] was 2.92 and 0.912 and 1.53, the cell count [8, 17] was 10600 and 8860 and 9900 and the cell count [8, 18] was 11400 and 10400 and 11200. For the same compound, the z-score [9, 19] was 0.757 (inactive) and -0.0978 (inactive), the z-score [9, 20] was 0.573 and 0.405 and the remaining NAD [10] was 10 nM (inactive). For the same compound, the luciferase signal [11] was 72 AU (inactive), the z-score [12] was 0.5 (inactive) and 0.93 (inactive) and the log fold change Tl+ flux (F380Y) was -0.0272 (inactive). The log fold change Tl+ flux (F380Y/beta2Delta) was -0.0244 (inactive), the log fold change Tl+ flux [13] was -0.00699 (inactive) and the log fold change Tl+ flux (R275C) was -0.096 (active). The log fold change Tl+ flux (R275C/beta1) was 0.0207 (inactive) and the log fold change Tl+ flux (R275C/beta2Delta) was -0.0292 (inactive).
With CCCCC(=O)O[C@H]1CC[C@H]2[C@@H]3CCc4cc(O)ccc4[C@H]3CC[C@]12C the parasite load remaining [2] was 36.5% (inactive), the viability [2] was 98.1% and the fluorescence ratio [3] was 1.02 (inactive). The inhibition [4] was 3.18% (inactive), the inhibition [5] was 4.1% (inactive) and the fluorescence ratio [6] was 0.91 (inactive). For the same compound, the inhibition [7] was 6.29% (inactive), the fold change [8, 15] was 1 (inactive) and the fold change [8, 16] was 2.83. For the same compound, the cell count [8, 17] was 6120, the cell count [8, 18] was 6090 and the z-score [9, 19] was -1.02 (inactive). For the same compound, the z-score [9, 20] was -0.171, the remaining NAD [10] was 10 nM (inactive) and the luciferase signal [11] was 84 AU (inactive). For the same compound, the z-score [12] was -1.51 (inactive), the log fold change Tl+ flux (F380Y) was 0.0324 (inactive) and the log fold change Tl+ flux (F380Y/beta2Delta) was 0.0462 (inactive). The log fold change Tl+ flux [13] was 0.00253 (inactive), the log fold change Tl+ flux (R275C) was 0.0329 (inactive) and the log fold change Tl+ flux (R275C/beta1) was 0.0221 (inactive). For the same compound, the log fold change Tl+ flux (R275C/beta2Delta) was -0.00327 (inactive).
In the case of CON=C(C(=O)NC1C(=O)N2C(C(=O)O)=C(COC(C)=O)CSC12)c1csc(N)n1 (stereo unspecified), the parasite load remaining [2] is reported as 73.2% (inactive), the viability [2] is reported as 130% and the fluorescence ratio [3] is reported as 1.03 (inactive). The inhibition [4] was 4.09% (inactive), the inhibition [5] was 36.1% (active) and the fluorescence ratio [6] was 1.03 (inactive). For the same compound, the inhibition [7] was -1.56% (inactive), the fold change [8, 15] was 0.991 (inactive) and the fold change [8, 16] was 2.86. For the same compound, the cell count [8, 17] was 11400, the cell count [8, 18] was 11500 and the z-score [12] was 0.145 (inactive). For the same compound, the log fold change Tl+ flux (F380Y) was -0.0263 (inactive), the log fold change Tl+ flux (F380Y/beta2Delta) was 0.0186 (inactive) and the log fold change Tl+ flux [13] was -0.0048 (inactive). The log fold change Tl+ flux (R275C) was 0.0263 (inactive), the log fold change Tl+ flux (R275C/beta1) was -0.0272 (inactive) and the log fold change Tl+ flux (R275C/beta2Delta) was -0.0298 (inactive).
For CCC/C=C1\OC(=O)C2=C1CCC=C2, the inhibition [7] was 3.63% (inactive), the red/green cell ratio (normalised) [14] was 1.13 (inactive) and the normalised cell number [14, 21] was 0.83. The normalised cell number [14, 22] was 0.94.
For COc1cc(-c2coc3cc(OCc4ccccc4)c(OC)c(O)c3c2=O)cc(O)c1OC, the inhibition [7] was 9.07% (inactive), the red/green cell ratio (normalised) [14] was 0.97 (inactive) and the normalised cell number [14, 21] was 1.1. The normalised cell number [14, 22] was 1.07.
For O=c1cc(-c2ccccc2)oc2cc(O)c(O)c(O)c12, the parasite load remaining [2] was 140% (inactive), the viability [2] was 91.4% and the inhibition [7] was 4.11% (inactive). The red/green cell ratio (normalised) [14] was 0.84 (inactive), the normalised cell number [14, 21] was 1.08 and the normalised cell number [14, 22] was 0.91. The fold change [8, 15] was 1.03 (inactive) and 0.801 (inactive) and 0.986 (inactive), the fold change [8, 16] was 1.01 and 1.16 and 0.831 and the cell count [8, 17] was 5800 and 6380 and 7810. The cell count [8, 18] was 5640 and 7960 and 7920, the z-score [9, 19] was -0.448 (inactive) and the z-score [9, 20] was -1.5. The luciferase signal [11] was 60 AU (inactive) and the z-score [12] was -0.805 (inactive).
With CCCCCC1C(=O)CCC1CC(=O)OC (stereo unspecified) the inhibition [7] was 6.35% (inactive), the red/green cell ratio (normalised) [14] was 0.86 (inactive) and the normalised cell number [14, 21] was 1.26. The normalised cell number [14, 22] was 1.08.
In the case of C[C@]12CC[C@@H](O)C[C@H]1CCc1ccccc12, the inhibition [7] is reported as -3.83% (inactive), the red/green cell ratio (normalised) [14] is reported as 1.08 (inactive) and the normalised cell number [14, 21] is reported as 1.09. The normalised cell number [14, 22] was 1.17.
For COc1cc(CNC(=O)CCCC/C=C/C(C)C)ccc1O, the survival [1] was 2.67 (inactive), the inhibition [7] was 18.7% (inactive) and the red/green cell ratio (normalised) [14] was 0.88 (inactive). For the same compound, the normalised cell number [14, 21] was 1.14, the normalised cell number [14, 22] was 1 and the z-score [9, 19] was -0.437 (inactive). The z-score [9, 20] was -0.16, the remaining NAD [10] was 10 nM (inactive) and the luciferase signal [11] was 32 AU (inactive). The z-score [12] was 0.07 (inactive) and 0.225 (inactive).
For N.N.O=C([O-])C1(C(=O)[O-])CCC1.[Pt+2], the inhibition [7] was -2.44% (inactive), the red/green cell ratio (normalised) [14] was 0.96 (inactive) and the normalised cell number [14, 21] was 1.09. The normalised cell number [14, 22] was 1.04.
For CC(=O)/C(=C\c1ccccc1)CC(=O)O, the inhibition [7] was 3.72% (inactive), the red/green cell ratio (normalised) [14] was 0.99 (inactive) and the normalised cell number [14, 21] was 1.18. The normalised cell number [14, 22] was 1.16.
In the case of CC(=O)c1ccc[nH]1, the inhibition [7] is reported as 13.8% (inactive), the red/green cell ratio (normalised) [14] is reported as 0.97 (inactive) and the normalised cell number [14, 21] is reported as 1.06. It also gave a normalised cell number [14, 22] of 1.03.
With O=C(O)c1cc(=O)c(O)c2c(O)c(O)ccc2c1 the inhibition [7] was 31% (active), the red/green cell ratio (normalised) [14] was 0.86 (inactive) and the normalised cell number [14, 21] was 1.29. The normalised cell number [14, 22] was 1.11.
In the case of COc1ccc2c(=O)c(OC)c(-c3ccccc3)oc2c1, the inhibition [7] is reported as 5.12% (inactive), the red/green cell ratio (normalised) [14] is reported as 0.95 (inactive) and the normalised cell number [14, 21] is reported as 1.07. It also gave a normalised cell number [14, 22] of 1.02.
For COc1ccc(C(=O)c2ccc(O)cc2)c(O)c1O, the inhibition [7] was -5.23% (inactive), the red/green cell ratio (normalised) [14] was 1.05 (inactive) and the normalised cell number [14, 21] was 0.85. For the same compound, the normalised cell number [14, 22] was 0.89.
In the case of CN1C[C@H](C(=O)N[C@]2(C)O[C@@]3(O)[C@@H]4CCCN4C(=O)[C@H](Cc4ccccc4)N3C2=O)C[C@@H]2c3cccc4[nH]cc(c34)C[C@H]21, the survival [1] is reported as 19.1 (inactive), the parasite load remaining [2] is reported as 81.1% (inactive) and 61.1% (inactive) and 32.5% (inactive) and the viability [2] is reported as 69.3% and 88.9% and 89.9%. The inhibition [7] was 6.21% (inactive), the red/green cell ratio (normalised) [14] was 1.38 (inactive) and the normalised cell number [14, 21] was 1.07. For the same compound, the normalised cell number [14, 22] was 1.48, the fold change [8, 15] was 1.02 (inactive) and 0.955 (inactive) and 0.914 (inactive) and the fold change [8, 16] was 1.31 and 1.01 and 2.52. The cell count [8, 17] was 7530 and 7990 and 11700, the cell count [8, 18] was 7390 and 8360 and 12800 and the remaining NAD [10] was 10 nM (inactive). The luciferase signal [11] was 32 AU (inactive) and the z-score [12] was -0.125 (inactive) and -0.835 (inactive).
